Data published in PubChem BioAssay.
Calls of active or inactive are those of the source. The rule behind the calls is not given here.

Each compound was assayed against Pantothenate synthetase (Mycobacterium tuberculosis (strain ATCC 25618 / H37Rv)) (UniProt P9WIL5) (assay: Recombinant Mtb pantothenate synthetase (PanC) inhibitors, coupled enzyme, confirmatory (AID 375;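 note: 0% = full reaction with vehicle and 100% = no enzyme background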)). Details: coupled enzyme assay; at 10 µM, stronger effect = higher value.
Chain of Pantothenate synthetase (Mycobacterium tuberculosis (strain ATCC 25618 / H37Rv)) (P9WIL5 whole entry, looked up): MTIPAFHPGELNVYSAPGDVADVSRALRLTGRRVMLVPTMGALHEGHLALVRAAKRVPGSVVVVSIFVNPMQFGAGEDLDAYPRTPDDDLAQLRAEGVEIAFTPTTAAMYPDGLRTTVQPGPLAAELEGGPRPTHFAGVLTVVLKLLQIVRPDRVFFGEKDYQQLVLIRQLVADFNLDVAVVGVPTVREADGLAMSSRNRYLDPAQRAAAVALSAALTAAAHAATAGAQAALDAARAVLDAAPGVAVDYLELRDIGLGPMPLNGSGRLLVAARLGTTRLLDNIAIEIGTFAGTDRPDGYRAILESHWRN

Question: For `CCN1CCN(c2nc3c(c(=O)[nH]c(=O)n3C)n2CCSc2nc3ccccc3s2)CC1`, which inhibition is on record?
Answer: Its inhibition is 3% (inactive).

Question: For `CN1CCN(CCCNC(=O)C2CC(=O)N(C3CCCCC3)C2)CC1` (stereo not given), which inhibition is on record?
Answer: Its inhibition is 4% (inactive).

Question: Which inhibition does the source give for `O=C(O)CCNc1ccc2c(c1)OCCO2` here?
Answer: The inhibition was 0% (inactive).

Question: With `Cc1ccc(C)c(N2CCN(CCCNC(=O)Cn3cc4c(n3)CCC(C)C4)CC2)c1` (stereo not given) as the compound, how does the inhibition read?
Answer: Its inhibition is 8% (inactive).

Question: How did the inhibition turn out when `CC(C)c1ccc(S(=O)(=O)N2CCN(CCC(=O)Nc3ccc(N(C)C)cc3)CC2)cc1` was run?
Answer: The inhibition was 5% (inactive).

Question: Which inhibition does the source give for `Cc1cc(NC(=O)CCC(=O)N(CCc2ccccc2)C(C(=O)NC2CCCC2)c2ccco2)no1` (stereo not given) here?
Answer: The inhibition was 7% (inactive).

Question: `Cc1nc(SCC(=O)Nc2ccccc2C(F)(F)F)c2c(=O)n(C)c(=O)n(C)c2n1` was tested. Which inhibition did it give?
Answer: The inhibition was 4% (inactive).

Question: For `CCS(=O)(=O)c1nc2ccccc2n1CC(=O)N1CCOCC1`, which inhibition is on record?
Answer: Its inhibition is 0% (inactive).

Question: Which inhibition does the source give for `CCc1ccc2c(CN(CC)Cc3nc4ccccc4c(=O)[nH]3)cc(=O)oc2c1` here?
Answer: The inhibition was 0% (inactive).

Question: Which inhibition does the source give for `Cc1nc2sccn2c(=O)c1CCN1CCC(=C(c2ccccc2)c2ccc(F)cc2)CC1` here?
Answer: The inhibition was 3% (inactive).

Question: Which inhibition does the source give for `CCCCN(CCCC)CCn1cnc2c([nH]c3ccc(OC)cc32)c1=O` here?
Answer: Its inhibition is 4% (inactive).

Question: Which inhibition does the source give for `CCOC(=O)N1CCN(Cc2nc3c(c(=O)n(C)c(=O)n3C)n2Cc2ccc(F)cc2)CC1` here?
Answer: Its inhibition is 2% (inactive).

Question: For `CC1(C)CC(=O)C=C(Nc2ccc(OCC(F)(F)C(F)F)cc2)C1`, which inhibition is on record?
Answer: Its inhibition is 5% (inactive).

Question: Which inhibition does the source give for `COc1nc(Oc2ccc(=O)n(C)n2)nc(N(C)C)n1` here?
Answer: Its inhibition is 4% (inactive).

Question: For `CCOC(=O)c1cnc(-n2cc(C)cn2)nc1Nc1ccccc1OC`, which inhibition is on record?
Answer: Its inhibition is 0% (inactive).

Question: Which inhibition does the source give for `Cc1ccccc1CN1CCN(CC(=O)NCc2ccccc2)C1=O` here?
Answer: The inhibition was 2% (inactive).

Question: With `O=C(NC1CCCC1)C1CC1c1ccccc1` (stereo not given) as the compound, how does the inhibition read?
Answer: Its inhibition is 0% (inactive).

Question: For `CC(=O)N1CCC2(CC1)CC(=O)c1cc(OCC(=O)NCc3ccc(C)cc3)ccc1O2`, which inhibition is on record?
Answer: Its inhibition is 3% (inactive).

Question: With `Cn1c(=O)[nH]c(=O)c2c1nc(NCCCn1ccnc1)n2Cc1ccccc1` as the compound, how does the inhibition read?
Answer: Its inhibition is 0% (inactive).

Question: How did the inhibition turn out when `COc1cc2nc(C3CCC3)n(NC(=O)C3CCCC(OC)C3)c(=O)c2cc1OC` (stereo not given) was run?
Answer: Its inhibition is 2% (inactive).

Question: With `CC1CCc2nn(CC(=O)Nc3ccc(F)cc3F)cc2C1` (stereo not given) as the compound, how does the inhibition read?
Answer: Its inhibition is 5% (inactive).

Question: How did the inhibition turn out when `Cc1ccc(NC(=O)CN2CC(C)SC2=NC2CCCCC2)cc1` (stereo not given) was run?
Answer: The inhibition was 6% (inactive).

Question: With `Cc1ccc(-n2nnnc2SCC(=O)N2CCN(C(=O)c3ccco3)CC2)c(C)c1` as the compound, how does the inhibition read?
Answer: The inhibition was 0% (inactive).

Question: For `O=C(Nc1ccccc1)c1cccnc1N1CCOCC1`, which inhibition is on record?
Answer: The inhibition was 0% (inactive).

Question: `O=C(C1CCCN(S(=O)(=O)c2ccc(Br)s2)C1)N1CCCCCC1` (stereo not given) was tested. Which inhibition did it give?
Answer: Its inhibition is 0% (inactive).

Question: Which inhibition does the source give for `CCOC(=O)N1CCN(C(=O)CN2C(=O)COc3ccc(C)cc32)CC1` here?
Answer: The inhibition was 6% (inactive).

Question: `COCc1ccccc1Cn1cnc2c1c(=O)n(C)c(=O)n2C` was tested. Which inhibition did it give?
Answer: The inhibition was 3% (inactive).

Question: Which inhibition does the source give for `CCNc1nc(N2CCCCC2)nc(-n2nnc(C(=O)OCC)c2C)n1` here?
Answer: Its inhibition is 2% (inactive).

Question: Which inhibition does the source give for `CCN(CC(=O)Nc1ccc(S(N)(=O)=O)cc1)S(=O)(=O)c1cc(C)ccc1OC` here?
Answer: Its inhibition is 6% (inactive).

Question: With `COc1ccc(C(N)=O)cc1N` as the compound, how does the inhibition read?
Answer: Its inhibition is 0% (inactive).

Question: With `O=C(Oc1ccc(Cl)cc1N1C(=O)CCC1=O)c1ccco1` as the compound, how does the inhibition read?
Answer: Its inhibition is 6% (inactive).

Question: For `Cc1ccc(Cl)cc1N1CCN(C(=O)c2cn(C)c(=O)c3c2c2ccccc2n3C)CC1`, which inhibition is on record?
Answer: The inhibition was 3% (inactive).

Question: How did the inhibition turn out when `Nn1c(SCC(=O)Nc2ccc(Oc3ccccc3)cc2)nnc1C1CC1` was run?
Answer: The inhibition was 7% (inactive).

Question: `O=C(CN1C(=O)CC(c2ccco2)Sc2ccccc21)Nc1ccc2c(c1)OCCO2` (stereo not given) was tested. Which inhibition did it give?
Answer: Its inhibition is 3% (inactive).

Question: `COCCCN1C(=O)C(O)=C(C(=O)c2ccco2)C1c1ccc(Br)cc1` (stereo not given) was tested. Which inhibition did it give?
Answer: Its inhibition is 6% (inactive).

Question: With `O=C(O)CCCC(=O)Nc1ccc(Br)cc1C(=O)O` as the compound, how does the inhibition read?
Answer: Its inhibition is 0% (inactive).

Question: `Cc1occc1C(=O)Nc1cccnc1` was tested. Which inhibition did it give?
Answer: Its inhibition is 16% (inactive).

Question: With `CCOc1cc(-c2nc(-c3ccc(C)nc3OCC)no2)cc(OCC)c1OCC` as the compound, how does the inhibition read?
Answer: Its inhibition is 0% (inactive).

Question: How did the inhibition turn out when `CCn1c2ccccc2c2cc(N)ccc21` was run?
Answer: Its inhibition is 0% (inactive).

Question: For `CC(C)COc1ccc(C(=O)OCCN2CCOCC2)cc1`, which inhibition is on record?
Answer: The inhibition was 1% (inactive).
